Screening results deposited in PubChem BioAssay by National Center for Advancing Translational Sciences (NCATS).
Shown are actives, neighbours in structure and some others; about 6.9% of the full set was active somewhere.
VDR inh: blocks the human vitamin D receptor. P11473. VDR-SRC2-3 peptide fluorescence polarization, 2 h. Potency, µM, usual class: inhibitors. 400,000 tested, 0.93% active. AID 504847
Target sequence (P11473 whole entry, looked up): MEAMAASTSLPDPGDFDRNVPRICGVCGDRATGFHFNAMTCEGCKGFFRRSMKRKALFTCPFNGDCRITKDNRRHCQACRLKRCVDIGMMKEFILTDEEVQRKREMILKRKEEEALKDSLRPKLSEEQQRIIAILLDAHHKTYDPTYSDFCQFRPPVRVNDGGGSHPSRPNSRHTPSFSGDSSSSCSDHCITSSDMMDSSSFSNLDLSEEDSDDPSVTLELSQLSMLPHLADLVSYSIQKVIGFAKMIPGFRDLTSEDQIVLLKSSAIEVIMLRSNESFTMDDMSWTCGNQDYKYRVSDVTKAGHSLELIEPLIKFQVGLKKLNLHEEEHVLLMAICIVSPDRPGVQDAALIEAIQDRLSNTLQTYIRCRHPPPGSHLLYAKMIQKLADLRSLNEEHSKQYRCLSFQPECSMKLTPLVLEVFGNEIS
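FP read-out; VDR + SRC2-3 coactivator peptide; 23 nl compound by pintool; 2 h RT incubation; reagents held at 4 deg C, protected from light.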
L3MBTL1 block: L3MBTL1 (human) inhibition | AlphaScreen L3MBTL1–H3K9me1 peptide binding | Potency, µM (titrated, usually from 57.1 µM), most hits filed as inhibitors | 230,000 tested, 0.66% active | AID 485360; further: nearly all actives have a fitted effect of over 60% in size
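L3MBTL1 50 nM + b-AHA-H3(1-15)K9me1 75 nM, 30 min RT; compound added, 30 min RT; streptavidin donor/Ni-chelate acceptor beads 10 ug/mL each final, 30 min RT dark; AlphaScreen read.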
PLK1 PBD inh: PLK1 (human) polo-box domain binding inhibition; 360,000 tested, 2.8% active; Potency, µM, hits mostly inhibitors; Plk1 PBD binding of FITC phosphopeptide, fluorescence polarization; P53350; further: series mostly up to about 57 µM; nearly all actives have a fitted effect of over 65% in size
JMJD2A Tudor: JMJD2A Tudor domain (human) inhibition; AlphaScreen JMJD2A-Tudor / H3K4me3 peptide binding; Potency, µM (top dose mostly 114 µM), hits mostly inhibitors; 390,000 tested, 4.4% active; further: nearly all actives have a fitted effect of over 50% in size
BAZ2B inh: BAZ2B (human) inhibition; AlphaScreen BAZ2B-H3K14Ac peptide displacement; Q9UIF8; Potency, µM (top dose mostly 114 µM), usual class: inhibitors; 360,000 tested, 4.4% active; further: nearly all actives have a fitted effect of over 60% in size
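BAZ2B (50 nM) with biotin-H3(5-23)K14Ac peptide (50 nM) in PBS pH 7.4, 0.01% Tween-20, preformed 30 min, then compound 30 min at room temperature; top concentration 110uM. AlphaScreen streptavidin donor/nickel chelate acceptor beads (10 ug/mL final), 20 min dark, signal read.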
HP1b chromo inh: inhibitors of HP1-beta chromodomain binding to methylated histone tails | P83916 | AlphaScreen HP1-beta / biotin-H3K9me3 peptide binding | Potency, µM (top dose mostly 114 µM), actives largely listed as inhibitors | 390,000 tested, 0.56% active | AID 540317; further: nearly all actives have a fitted effect of over 70% in size
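AlphaScreen: HP1-beta (50 nM) preformed 30 min with biotin-H3(1-18)K9me3 peptide (50 nM) in PBS pH 7.4, 0.01% Tween-20. Compound added for 30 min at RT, then streptavidin donor/nickel chelate acceptor beads (10 ug/mL) for 30 min.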
Numbers stand for hits; [ ] = remark or other dose. The call rests on the fitted dose curve; in most records, active means well fitted curve in the direction sought with a large enough effect; inconclusive means small, poorly fitted or top-dose-only effect, or another doubt; inactive means no such curve, though single readings can be large; an effect the other way counts as inactive or inconclusive.

Screening COc1ccccc1CCNC(=O)C(=O)NCC(c1ccco1)S(=O)(=O)c1ccc(F)cc1 (stereo not drawn) returned VDR inh inactive, JMJD2A Tudor inactive, BAZ2B inh inactive and HP1b chromo inh inactive.
Screening COc1cccc(N2CCN(Cc3nc4scc(-c5ccccc5)c4c(=O)[nH]3)CC2)c1 returned VDR inh inactive, L3MBTL1 block inactive, PLK1 PBD inh inactive, JMJD2A Tudor inconclusive, BAZ2B inh inactive and HP1b chromo inh inactive.
Screening O=C(CSc1nc2c(cnn2-c2ccccc2)c(=O)[nH]1)N1CCOCC1 returned VDR inh inactive, L3MBTL1 block inactive, PLK1 PBD inh 13µM, JMJD2A Tudor inactive[11.4 µM], BAZ2B inh inactive and HP1b chromo inh inactive.
Cc1ccc2c(c1)N(CC(=O)N1CCCC1)C(=O)c1cccnc1O2 was read as VDR inh inactive, PLK1 PBD inh inactive, JMJD2A Tudor inactive, BAZ2B inh inactive and HP1b chromo inh inactive.
Screening CCCCOC(=O)C1[C@H]2C(=O)N(Cc3cccs3)C[C@]23C=C[C@H]1O3 (stereo partly drawn) returned VDR inh inactive, L3MBTL1 block inactive, PLK1 PBD inh inactive, JMJD2A Tudor inactive, BAZ2B inh 79µM and HP1b chromo inh inactive.
Screening CC(=O)N1CN(Cc2ccccn2)Cc2c1sc1c2CCCC1 returned VDR inh inactive, PLK1 PBD inh inactive, JMJD2A Tudor 40µM, BAZ2B inh 28µM and HP1b chromo inh inactive.
For O=C(Nc1nnc(C2CCCCC2)s1)C1CCN(C(=O)c2ccco2)CC1 the results were VDR inh inactive, JMJD2A Tudor inactive and HP1b chromo inh inactive.
`COC(=O)c1c(NC(=O)CSc2nnc(-c3ccco3)n2C)sc(C)c1C` gave VDR inh inconclusive, L3MBTL1 block inactive, PLK1 PBD inh 30µM, JMJD2A Tudor 79µM, BAZ2B inh inactive and HP1b chromo inh inconclusive.
`CC(=O)Nc1c2c3c(cccc3n(C)c1=O)C(=O)c1ccccc1-2` gave VDR inh inactive, L3MBTL1 block inactive, PLK1 PBD inh inactive, JMJD2A Tudor inactive, BAZ2B inh inactive and HP1b chromo inh inactive.
CCN(CC)c1ccc(NC(=O)CCc2nc3cccnc3n2Cc2cccs2)c(C)c1 was read as VDR inh inactive, JMJD2A Tudor 20µM, BAZ2B inh inconclusive and HP1b chromo inh inactive.
For CC1(C)SC(=Nc2ccccc2)N(S(=O)(=O)c2ccccc2)C1=O the results were VDR inh inactive, L3MBTL1 block inactive, PLK1 PBD inh inactive, JMJD2A Tudor inactive, BAZ2B inh inactive and HP1b chromo inh inactive.
`CC(C)c1ccc(OCC(=O)Nc2ccc(S(=O)(=O)Nc3ncccn3)cc2)cc1` gave VDR inh inactive, JMJD2A Tudor inactive, BAZ2B inh inactive and HP1b chromo inh inactive.
`CC1CCCC(C)N1CC(C)(C)NS(=O)(=O)c1ccc(Cl)cc1` (stereo not drawn) gave VDR inh inactive, PLK1 PBD inh inactive, JMJD2A Tudor inactive, BAZ2B inh 50.1µM and HP1b chromo inh inactive.
`O=C(O)c1cccc2c1C(=O)c1ccc(-c3ccc(Cl)c(C(F)(F)F)c3)cc1S2(=O)=O` gave VDR inh inactive, L3MBTL1 block inactive, PLK1 PBD inh inconclusive, JMJD2A Tudor 79µM, BAZ2B inh inconclusive and HP1b chromo inh inactive.
Screening CCNC(=O)C(=O)N/N=C/c1cc([N+](=O)[O-])ccc1O returned VDR inh inactive, PLK1 PBD inh inactive, JMJD2A Tudor 14µM, BAZ2B inh 8.9µM and HP1b chromo inh inactive.
Screening O=C(O)c1ccc(-c2sc(Nc3ccccc3)n[n+]2-c2ccc(F)cc2)cc1 returned VDR inh inactive, L3MBTL1 block inactive, PLK1 PBD inh inactive, JMJD2A Tudor inactive, BAZ2B inh inactive and HP1b chromo inh inactive.
For O=C(NCC1CCCO1)c1ccc(C(=O)NCC2CCCO2)cc1 (stereo not drawn) the results were VDR inh inactive, L3MBTL1 block inactive, PLK1 PBD inh inactive, JMJD2A Tudor inactive, BAZ2B inh inactive and HP1b chromo inh inactive.
Cc1cc2n(n1)CCC(=O)N2Cc1ccc(C(=O)Nc2cccc(C(F)(F)F)c2)cc1 was read as VDR inh inactive, JMJD2A Tudor inactive, BAZ2B inh inactive and HP1b chromo inh inactive.
For CC(C)(C)N(Cc1ccccc1)C(=O)COC(=O)CSc1ccc([N+](=O)[O-])cc1 the results were VDR inh inactive, L3MBTL1 block inactive, PLK1 PBD inh 12µM, JMJD2A Tudor inactive, BAZ2B inh inactive and HP1b chromo inh inactive.
`CCOC(=O)c1ccc(S(=O)(=O)N2CCC(C(=O)OCC)CC2)cc1` gave VDR inh inactive, L3MBTL1 block inactive, PLK1 PBD inh inactive, JMJD2A Tudor inactive, BAZ2B inh inactive and HP1b chromo inh inactive.
